Hits are enriched below; roughly 7.3% of the tested compounds scored in any of these assays.
Rab9 promoter act: activates the Rab9 promoter; Huh7 Rab9 promoter-luciferase reporter, luminescence, 24 h; Potency, µM (top dose mostly 9.22 µM), without a hit: at the highest dose activation, negative = inhibition, most hits filed as activators; hit rate 2.8% among 320,000; AID 485297; also: % of control where 0% means no effect; nearly all actives have a fitted effect of over 60% in size
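Luminescence from Amplite-detected luciferase (10 minutes, ambient) reports Rab9 promoter activation. Before that, stable Rab9-luciferase Huh7 cells (1500/well, reduced-serum OP-MEM I plus 10% FBS) were exposed to compound for 24 hours at 37C.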
NPC1 promoter act: NPC1 promoter activation; Potency, µM (top dose mostly 9.22 µM), for the others: at the top dose activation, most hits filed as activators; hit rate 2.4% among 320,000; Huh7 NPC1 promoter luciferase reporter, 24 h; also: % of control where 0% means no effect; nearly all actives have a fitted effect of over 60% in size
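Readout is luciferase luminescence, reflecting NPC1 promoter activation in stably transfected Huh7 cells after 24 h compound exposure at 37 °C in reduced-serum medium with 10% FBS.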
Luc counter: Kinase-Glo luciferase inhibition (counter-screen) | Q27757 | hit rate 0.28% among 200,000 | Potency, µM (top dose mostly 38.3 µM), for inactives: at the highest dose activity change, negative = inhibition, usual class: inhibitors | AID 1379 | Kinase-Glo luciferase, ATP luminescence, 8 min; also: % is scaled to controls: 0 for no effect and ±100 for the full control effect; nearly all actives have a fitted effect of over 60% in size
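Kinase-Glo luciferase light output from ATP and luciferin was measured with 10 uM ATP, within the enzyme's linear range. Buffer: 50 mM imidazole pH 7.2, 50 mM KCl, 7 mM MgCl2, 0.01% Tween 20, 0.05% BSA; luminescence read after 8 min at ambient temperature.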
SMN2 splice up: increases expression of the SMN2 splice variant. HEK293 SMN2-luciferase splicing reporter, luminescence, 30-36 h. Potency, µM (doses to about 46.1 µM), without a hit: at the top dose activity change, positive = activation, hits mostly activators. hit rate 2.8% among 210,000; also: % of control where 0% means no effect; nearly all actives have a fitted effect of over 55% in size
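HEK293 cells carry an SMN2 minigene-luciferase reporter in which exon 7 inclusion puts luciferase in frame. Cells were seeded at 2000 cells/well, attached for 10-12 hours, then exposed to compounds for 30-36 hours at 37C before ONE-Glo luminescence.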
FLuc counter: firefly luciferase modulation, counter-screen for miR-21 project; Potency, µM (doses to about 57.5 µM), inactives show at the top dose activity change, negative = inhibition, most hits filed as inhibitors; purified FLuc, Km substrates, luminescence inhibition; hit rate 6.9% among 360,000;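 also: plate controls were vehicle for no effect and reference inhibitor for full effect; nearly all actives have a fitted effect of over 55% in size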
Target sequence (P08659 whole entry, looked up): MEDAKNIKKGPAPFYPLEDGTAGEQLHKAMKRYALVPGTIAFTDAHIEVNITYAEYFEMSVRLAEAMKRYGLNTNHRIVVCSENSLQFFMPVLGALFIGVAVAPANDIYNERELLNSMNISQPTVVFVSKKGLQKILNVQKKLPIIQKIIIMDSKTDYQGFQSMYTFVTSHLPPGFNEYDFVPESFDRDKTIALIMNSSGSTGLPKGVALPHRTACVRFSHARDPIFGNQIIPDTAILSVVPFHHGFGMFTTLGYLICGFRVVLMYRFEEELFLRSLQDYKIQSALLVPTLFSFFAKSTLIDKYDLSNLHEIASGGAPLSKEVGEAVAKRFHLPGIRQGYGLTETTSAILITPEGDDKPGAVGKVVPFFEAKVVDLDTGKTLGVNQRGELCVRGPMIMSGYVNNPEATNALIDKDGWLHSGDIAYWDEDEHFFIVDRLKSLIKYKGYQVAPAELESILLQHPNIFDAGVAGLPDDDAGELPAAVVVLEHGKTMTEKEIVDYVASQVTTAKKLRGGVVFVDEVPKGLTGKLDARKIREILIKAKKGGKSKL
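Purified P. pyralis luciferase, 10 nM final, with Km-level 10 uM D-luciferin and 10 uM ATP in 50 mM Tris acetate pH 7.5, 10 mM Mg acetate, 0.01% Tween-20, 0.05% BSA; 6-point qHTS titration about 60 µM downward; luminescence read.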
ELG1 genotoxic: inducers of genotoxicity in HEK293T ELG1-luciferase cells | HEK293T ELG1-luciferase reporter, luminescence, 16 h | Potency, µM (doses to about 46 µM), inactives show at the top dose activity change, positive = activation, usual class: activators | hit rate 1.3% among 330,000 | AID 504466; also: % of control where 0% means no effect; nearly all actives have a fitted effect of over 60% in size
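HEK293T cells expressing luciferase-tagged ELG1 were exposed to compound or DMSO vehicle for 16 hr at 37 °C and 5% CO2. Luciferase activity was then measured with ONE-Glo after 30 min at room temperature.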
An asterisk follows results filed as active; ? = inconclusive; . = no result given; [ ] = remark or other dose. Calls follow the shape of the dose curve; as a rule, active = well fitted curve in the direction sought with a large enough effect; inconclusive = small, poorly fitted or top-dose-only effect, or another doubt; inactive = no such curve, though single readings can be large; an effect the other way counts as inactive or inconclusive. Potency is read from the fitted curve at half-maximal effect.

SMILES | Rab9 promoter act | NPC1 promoter act | Luc counter | SMN2 splice up | FLuc counter | ELG1 genotoxic
Cc1cccc(/C=C2/C(=O)/C(=C/c3ccccc3C)C3CCC2N3C)c1 (stereo unspecified) | 4% | 0% | 0% | -34% | 0% | 1%
COc1ccc(OC)c(C(=O)COC(=O)c2cccnc2SC)c1 | -8% | -9% | . | . | -3% | 0%
O=C(Nc1cccc(Cl)c1)c1c(NC(=O)C(F)(F)F)sc2c1CCCC2 | . | . | . | -22% | 17µM* | .
COc1ccc(/C=N/NC(=S)Nc2cccc(C(=O)O)c2)cc1 | 1.8µM* | 2µM* | 0% | 13µM* | 1.7µM* | -6%
CC(C)c1ccc(OC(=O)c2ccc3c(=O)n4c(nc3c2)CCC4)cc1 | 3% | 0% | . | . | 12µM* | ?
O=C(CNC(=O)c1cccs1)c1ccc(Br)cc1 | 0.45µM* | 0.79µM* | . | . | 9.5µM* | ?
Cc1cc(NC(=O)N2CCC(CN3CCOCC3)CC2)ccc1Br | . | . | . | . | -10% | .
CCc1ccc(NC(=O)/C(C#N)=C/c2cc3ccc(C)cc3nc2N2CCOCC2)cc1 | -6% | -2% | -2% | -28% | -1% | 6%
CCOc1ccc(NC(=O)CSc2nc(-c3ccccc3)c3cc(OCC)ccc3n2)cc1 | . | . | . | -3% | 1% | .
CCC(=O)Nc1cccc(NC(=S)NC(=O)c2cccc(C)c2)c1 | 1.6µM* | 3.2µM* | 1% | 11µM* | ? | ?
Cc1ccc(NC(=O)c2nsc(Cl)c2Cl)cc1 | 2.8µM* | 3.5µM* | . | . | 1.7µM* | ?
COc1cccc2cc(CC(=O)c3ccccc3)c(=O)oc12 | ? | ? | . | . | 17µM* | 11%
O=C(/C=C/c1cccs1)c1ccc(Br)cc1 | 5% | -4% | -13% | 2% | 4.8µM* | 8%
O=C(CC1C(=O)N(c2ccc(F)cc2)C(=O)N1Cc1cccnc1)Nc1ccc(F)cc1 (stereo unspecified) | . | . | . | . | -6% | .
COc1ccc(/C=C2/CCc3ccccc3C2=O)cc1OC | -2% | 3% | 1% | -52% | 3.4µM* | ?
O=C(Nc1ccc2[nH]c(=O)[nH]c2c1)Nc1ccc(F)cc1F | 1% | -1% | . | . | -4% | 1%
Cc1noc(/C=C/c2ccccn2)c1[N+](=O)[O-] | -16% | -29% | . | . | ? | -32%
C#CCSc1nnc(-c2ccc(C)cc2)o1 | 2.2µM* | 3.5µM* | -4% | 13µM* | 7.6µM* | 23µM*
CCCCOc1cccc(C2c3c(-c4cc(C)ccc4O)n[nH]c3C(=O)N2CCOC)c1 (stereo unspecified) | . | . | . | 19% | 4% | .
N/C(=N\OC(=O)Cc1cccs1)c1ccc(Cl)cc1 | 24% | 20% | . | . | 13µM* | ?
c1ccc(CCc2cccnc2)nc1 | . | . | -9%[7.66 µM] | -4%[9.22 µM] | . | .
C=C(C)C1CC=C(C)/C(=N/NC(=O)c2cccs2)C1 (stereo unspecified) | ? | ? | 2% | ? | 4.8µM* | ?
COc1ccc(/C(N)=N/OC(=O)c2cccs2)cc1 | 1.3µM* | 1.4µM* | . | . | 1.9µM* | 8.2µM*
COc1ccc(-c2cc3ccccc3[nH]2)cc1 | 2µM* | 3.5µM* | . | . | 4.8µM* | ?
CN(C)CC(C)(C)CNC(=O)c1ccc(Cc2nc3ccccc3[nH]2)cc1 | . | . | -7% | . | . | .
SMILES | Rab9 promoter act | NPC1 promoter act | Luc counter | SMN2 splice up | FLuc counter | ELG1 genotoxic
CCOC(=O)Cn1c(O)c(N=NC(=O)OC)c2ccccc21 | 3% | 2% | . | . | 3% | 0%
Cc1cc(C)c(NC(=O)COCc2cc(-c3cccs3)on2)c(C)c1 | . | . | . | . | -11% | .
C#C[C@]1(OC(C)=O)CC[C@H]2[C@@H]3CCC4=CC(=O)CC[C@@H]4[C@H]3CC[C@@]21C | . | . | -1%[39.9 µM] | . | . | .
O=C(Nc1ccc(C(F)(F)F)cc1)C1CCCN(c2cnccn2)C1 (stereo unspecified) | . | . | . | -20% | -2% | .
Cc1ccc(NC(=O)c2cc(-c3cccc(O)c3)on2)cc1C | 7% | -7% | -3% | 2% | 9.5µM* | ?
COc1ccc(C(C)=O)cc1CSc1nc(Nc2ccc(F)c(F)c2)c2ccccc2n1 | . | . | . | . | 2% | .
Cc1nc2nc[nH]n2c(=O)c1CCOC(=O)c1ccccc1F | 13% | -4% | 2% | . | 11µM* | 3%
CC(=O)NCCc1nc2cc(NC(=O)c3ccc(F)cc3)ccc2n1C | 2µM* | 3.5µM* | . | . | 21µM* | ?
c1ccc(-c2noc(-c3ccc4c(c3)OCO4)n2)nc1 | ? | ? | 2.8µM* | 0.5µM* | 0.24µM* | ?
Cc1ccc(-c2nc3cc(NC(=O)C(C)C)ccc3o2)cc1 | 0.1µM* | 0.35µM* | -14% | 0.56µM* | 1.1µM* | ?
CCCOc1ccc(-c2nnn(CC(=O)N3CCCCC3)n2)cc1 | -2% | 1% | . | . | 17µM* | -6%
Cc1ccc(OCC(=O)Nc2ccc(-c3nc4ccccc4o3)cc2)c(C)c1 | . | . | . | ? | -1% | .
COC(=O)c1[nH]c2cc(C)ccc2c1NC(=O)CN1CCCc2ccccc21 | ? | ? | -1% | 10% | 24µM* | 5%
Cc1ccc(/C(N)=N/OC(=O)CCC2CCCCC2)cc1 | 18% | 11% | -1% | 16% | 19µM* | 9%
CN1CCc2c(sc3c2C(=O)NC(c2ccc(C(C)(C)C)cc2)N3)C1 (stereo unspecified) | . | . | . | 6% | ? | .
Cc1cc(N2CCOCC2)nc2ccc(NC(=O)CCC(=O)N3CCN(c4ccccc4F)CC3)cc12 | 4µM* | ? | . | . | 6µM* | ?
Cc1ccc(C(=O)NCCn2cc(SCC(=O)Nc3nnc(C)s3)c3ccccc32)cc1 | 26% | -3% | 1% | -55% | 17µM* | ?
COc1ccccc1C(=O)c1cc2ccc(O)cc2oc1=O | -3% | 0% | -1% | 9% | -11% | -2%
COC(=O)[C@H]1C2CC3c4[nH]c5ccccc5c4CCN3CC2CC[C@@H]1O (stereo partly specified) | . | . | . | 0% | . | .
CCc1ccc(OCC(=O)N(Cc2ccco2)Cc2ccccc2Cl)cc1 | . | . | . | -19% | -15% | .
COc1ccc(-c2cc(C(=O)N3CCN(c4ccccc4)CC3)c3ccccc3n2)cc1 | -9% | -22% | -6% | 13% | 2.7µM* | 2%
Clc1ccc(-c2noc(CN3CCCCC3)n2)cc1 | . | . | 0%[7.66 µM] | -3%[9.22 µM] | . | .
CC(C)(C)C(=O)Nc1ccc2nc(SCCOc3ccccc3Cl)sc2c1 | . | . | . | . | -2% | .
Cc1cc(N)c2cc(OCCOc3ccc4nc(C)cc(N)c4c3)ccc2n1 | . | . | -3%[7.66 µM] | -9%[9.22 µM] | . | .
CC1(C)CC(=O)c2cnc(N3CCN(c4ccccc4)CC3)nc2C1 | -8% | -4% | -1% | -55% | -13% | -6%
COc1ccc(N2CC3=C(C2=O)C(c2ccc(O)c(OC)c2)NC(=O)N3C)cc1 (stereo unspecified) | . | . | . | -7% | 5% | .
COC(=O)c1ccc(CSC(=N)N)o1 | 11% | -1% | -4% | . | -1% | 3%
COc1cc(NC2c3ccccc3C(=O)N2c2cc(C)ccn2)cc(OC)c1OC (stereo unspecified) | 9% | 0% | -4% | -3% | -3% | ?

Source: PubChem BioAssay
